Compound activity: PubChem BioAssay, National Center for Advancing Translational Sciences (NCATS)
MCF10A rereplic: A quantitative high throughput screen for small molecules that induce DNA re-replication in MCF 10a normal breast cells. MCF 10A DNA re-replication, Hoechst nuclear intensity, 48 h. Potency, µM (top dose mostly 46.1 µM), for the others: at the top dose activity, positive = re-replication, usual class: activators. 2.9% of 350,000 active. AID 624296, 2012; note: potency is the fitted concentration of half-maximal effect; % of control where 0% means no effect; nearly all actives have a fitted effect of over 50% in size
DT40 TDP1 CPT: qHTS for Inhibitors of human tyrosyl-DNA phosphodiesterase 1 (TDP1): qHTS in cells in presence of CPT; chicken DT40 Tdp1-/-;hTDP1 cells + 20 nM CPT, ATP luminescence, 48 h; Potency, µM (series often up to 46.2 µM), for the others: top-dose activity change, negative = growth inhibition, actives largely listed as inhibitors; 12% of 420,000 active; note: potency is the fitted concentration of half-maximal effect; % is set by controls: 0 for no effect and ±100 for the full control effect; nearly all actives have a fitted effect of over 55% in size
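Cell growth measured by CellTiter-Glo luminescence after a minimum 48 h, 37 C compound exposure with 20 nM CPT in Tdp1-knockout DT40 cells stably expressing hTDP1, seeded 400/well; qHTS titration format.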
SW480 rereplic: A quantitative high throughput screen for small molecules that induce DNA re-replication in SW480 colon adenocarcinoma cells | 1.8% of 340,000 active | SW480 DNA re-replication, Hoechst DNA content imaging, 48 h | Potency, µM (doses to about 46.1 µM), for inactives: at the highest dose re-replication activation, hits mostly activators; note: potency is the fitted concentration of half-maximal effect; % of control where 0% means no effect; nearly all actives have a fitted effect of over 55% in size
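Cells (250 per well) received 23 nL compound or DMSO by pin tool and were kept 48 hr at 37 C, 5% CO2. Nuclei were then stained with Hoechst for 40 min and scanned for DNA content.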
BCR signal inh: qHTS Assay to Find Inhibitors of Chronic Active B-Cell Receptor Signaling. ABC-DLBCL IkBa-CBG/CBR reporter, luminescence ratio, 4 h. Potency, µM (top dose mostly 46.1 µM), for inactives: top-dose activity change, negative = inhibition, most hits filed as inhibitors. 0.05% of 340,000 active; active = well fitted inhibition curve with a large enough effect in the signal ratio, with a control signal flat, not every such curve was filed as active; inconclusive = small, poorly fitted or top-dose-only effect, or effect the other way, or a change in a side signal; the % refers to the signal ratio;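 note: potency is the fitted concentration of half-maximal effect; plate controls were basal doxycycline-induced cells for no effect and cells given 10 µM MG132 for full effect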
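Cell line TMD8 (human ABC DLBCL), stably expressing tet-inducible CBG68-IkBa fusion and CBR; IMDM/0.5% FBS; cpd up to 46 uM; dox induction, 4 h, 37C/5% CO2; dual luminescence; green/red ratio; MG132 control.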
IL-1B inflam inh: qHTS for Inhibitors of Inflammasome Signaling: IL-1-beta AlphaLISA Primary Screen; 4.7% of 360,000 active; activity change, % at 57.5 µM; THP-1 LPS/ATP IL-1B secretion, AlphaLISA, 16 h; active compounds read low; in the data active = activity change below about -50%; inconclusive = mostly about -30% to -49%; note: % is set by controls: 0 for no effect and ±100 for the full control effect
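Secreted IL-1B measured by AlphaLISA bead assay after 16 h compound exposure of THP-1 cells; compounds (final up to 57.5 uM) added 1 h before LPS (250 ng/mL) and ATP (1.25 mM) stimulation; lower signal means less secretion.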
TDP1 cell noCPT: qHTS for Inhibitors of human tyrosyl-DNA phosphodiesterase 1 (TDP1): qHTS in cells in absence of CPT. 15% of 420,000 active. Potency, µM (series often up to 46.2 µM), for inactives: at the top dose activity change, negative = growth inhibition, usual class: inhibitors. AID 686978, 2013. DT40 Tdp1-/- hTDP1 cells, no CPT, ATP luminescence, 48 h; note: potency is the fitted concentration of half-maximal effect; % is set by controls: 0 for no effect and ±100 for the full control effect; nearly all actives have a fitted effect of over 55% in size
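A cellular qHTS used chicken DT40 cells lacking endogenous Tdp1 but carrying stably transfected human TDP1. Compounds were applied without camptothecin, and cell growth kinetics were judged by ATP-dependent luminescence after ≥48 hr.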
Active calls of the source: *; ? = inconclusive; . = not tested or not shown; [ ] = another dose, or the depositor's remark. Most compounds without a hit are left out; they make up all but 19% or so of the library. Unless noted, calls come from the whole dose curve; as a rule, active = well fitted curve in the direction sought with a large enough effect; inconclusive = small, poorly fitted or top-dose-only effect, or another doubt; inactive = no such curve, though single readings can be large; an effect the other way counts as inactive or inconclusive.

SMILES | MCF10A rereplic | DT40 TDP1 CPT | SW480 rereplic | BCR signal inh | IL-1B inflam inh | TDP1 cell noCPT
O=C(Nc1ccccn1)c1sc2cc([N+](=O)[O-])ccc2c1Cl | 1% | 23µM* | 0% | ? | 21 | ?
O=C(OCc1ccccc1)N1C=CC2CC1c1c(Cl)cccc12 (centres undefined) | 23µM* | ? | 13% | . | -8 | ?
COc1ccc(CCNC(=O)COc2ccc(N(C)S(=O)(=O)c3ccc(Cl)cc3)cc2)cc1 | 7% | 23µM* | 25% | 8% | -14 | ?
O=C(Nc1cc(C(F)(F)F)ccc1N1CCCC1)C1CCCO1 (centres undefined) | -3% | 0% | 0% | ? | 13 | -9%
Cc1ccc(N=Nc2c(C)[nH]n(C(N)=S)c2=O)cc1 | ? | -16% | -5% | ? | 9 | ?
C/C(=N/OC(=O)c1ccc(C)cc1)c1ccc(N2C(=O)C3CCCCC3C2=O)cc1 (centres undefined) | -50% | ? | -4%[9.22 µM] | 4% | 30 | 16µM*
COc1ccc(C2C3=C(N=C4SCC(=O)N42)c2ccccc2CC3)cc1OC (centres undefined) | 16% | 15µM* | ? | -6% | -16 | 15µM*
O=S(=O)(Nc1cccc(C(F)(F)F)c1)c1ccc(NS(=O)(=O)c2ccc3c(c2)OCCO3)cc1 | . | -27% | . | . | . | 1%
COC(=O)C1=C(C)NC(=O)/C1=C\c1cc(C)n(-c2cccc(C)c2)c1C | ? | ? | 2% | -3% | ? | 16µM*
COc1ccc(NC(=O)C2Cc3c(-c4cccc(C(N)=O)c4)ccnc3O2)cn1 (centres undefined) | . | 10µM* | . | . | 3 | 12µM*
Cc1nn(Cc2c(F)c(F)c(F)c(F)c2F)c(C)c1NC(=O)c1c([N+](=O)[O-])cnn1C | -3% | 13µM* | -12% | ? | 7 | 12µM*
Cn1nc(C(C)(C)C)cc1C(=O)N1CCCCC1c1cc(C(=O)Nc2ccccc2)no1 (centres undefined) | . | 21µM* | . | . | -19 | 23µM*
O=C(c1ccoc1)N1CCN(c2cc(-c3ccccc3)nc3cc(-c4ccc(Br)cc4)nn23)CC1 | . | 12µM* | . | . | 12 | 5.8µM*
COc1cc(C(=O)OCCN2CCOCC2)cc(OC)c1OC | -1% | -16% | 6% | 0% | 15 | -6%
NC(=O)[C@@H]1CC2(CC(c3cccc(NC(=O)CC(c4ccccc4)c4ccccc4)c3)=NO2)CN1C(=O)COc1ccc(Cl)cc1 (some centres undefined) | -42% | 18µM* | 7%[9.22 µM] | 13% | ? | ?
CCOC(=O)c1[nH]c(C=O)c(C(=O)OCC)c1C | 12µM* | 0.65µM* | 5.8µM* | 8% | 0 | 0.65µM*
O=C(CSc1nc2ccccc2c(=O)n1-c1ccccc1)NCC1CCCO1 (centres undefined) | 0% | -27% | -9% | ? | -7 | ?
NS(=O)(=O)c1ccc(N2C(=O)CCCC2=O)cc1 | . | -2% | . | . | 6 | 12%
Cc1ccc(Cl)cc1N1C(=O)N(Cc2ccc(C#N)cc2)c2ccccc2S1(=O)=O | . | ? | . | 10% | . | ?
Cc1[nH]n(-c2ncc(-c3ccccc3)s2)c(=O)c1C(c1ccc(Cl)cc1)C(C#N)C#N (centres undefined) | 18% | ? | -1% | 15% | -64* | ?
C[C@H](NC(=O)c1ccc(Cl)cc1)C(=O)NNC(=O)c1cccs1 | 0% | -6% | -6% | ? | 2 | 19%
Fc1cccc(CN2CCc3nc(Nc4ccc5c(c4)OCCO5)ncc3C2)c1F | . | ? | . | . | . | 26µM*
CC(=O)N1CCN(c2nc3ccc([N+](=O)[O-])cc3s2)CC1 | -3% | ? | -14% | 4% | -11 | ?
Cc1cccc2nc(-c3ccccc3)nc(N[C@@H](CO)c3ccccc3)c12 | ? | ? | 29% | ? | -63* | ?
C=CCNC(=S)NNC(=O)C(CCCC)CC(C)O (centres undefined) | 1% | ? | -5% | ? | 0 | ?
SMILES | MCF10A rereplic | DT40 TDP1 CPT | SW480 rereplic | BCR signal inh | IL-1B inflam inh | TDP1 cell noCPT
Cc1ccc(-n2ncc(C(=O)NCCc3ccsc3)c2C2CCN(C(=O)OC(C)(C)C)CC2)cc1C | . | 16µM* | . | . | . | 16µM*
COc1cc(CCC(=O)Nc2ccc(Cl)c(C(F)(F)F)c2)cc(OC)c1OC | 17% | 18µM* | 2% | -10% | -13 | 8.2µM*
Cc1ccccc1CN1C(=O)C(O)(CC(=O)c2ccncc2)c2ccccc21 (centres undefined) | ? | 4.6µM* | 16µM* | -6% | 41 | 3.3µM*
Cc1ccc(S(=O)(=O)N2CCN(C(=O)COC(=O)C3(C)CC3(Cl)Cl)CC2)c(C)c1 (centres undefined) | -2% | 23µM* | -19% | 5% | -1 | ?
COc1ccc(NC(=O)C2(C)Cc3c(-c4cccc(C(N)=O)c4)ccnc3O2)cn1 (centres undefined) | . | 3.7µM* | . | . | 29 | 2.3µM*
COc1cccc(CNc2ccccc2O)c1OCc1ccccc1F | ? | 23µM* | 21µM* | ? | -92* | ?
CN(C)c1ccc(CNC(=O)c2cnc3sc(N4CCOCC4)nn3c2=O)cc1 | . | -29% | . | . | . | 1%
O=c1[nH]c2ccccc2c(O)c1O | -1% | 8.2µM* | -31% | ? | -92* | 5.8µM*
CCN1C=C(C(=O)c2ccccc2)C(=O)CC1 | 5% | -36% | 0% | . | -13 | 4%
O=c1cc(-c2ccccc2)nc(Cc2c(Cl)cccc2Cl)[nH]1 | 3% | -2% | -9% | 2% | 14 | 21%
Cc1nnc(NC(=O)CSCc2cc(=O)c3ccccc3[nH]2)s1 | . | -3% | . | 2% | . | -1%
CCC(OC(=O)CNS(=O)(=O)c1ccccc1)C(=O)c1ccccc1 (centres undefined) | 29% | 0% | 12% | 14% | -6 | -24%
